The record followed here is PubChem BioAssay AID651725 (National Center for Advancing Translational Sciences (NCATS), 2012).

Out of some 360,000 compounds screened, about 2,000 (0.56%) were called active. Another 2% or so got no clear call; they are omitted. This excerpt belongs to a sample that is enriched for actives. Unmarked numbers belong to inactive results. Rule as the data show it: active = activity change below about -65%; inconclusive = mostly about -30% to -63%; inactive = weaker than that.
% is scaled to controls: 0 for no effect and ±100 for the full control effect.

Chain of Homeobox protein SIX1 (Homo sapiens) + Protein phosphatase EYA2 (Homo sapiens) (O00167 whole entry, looked up): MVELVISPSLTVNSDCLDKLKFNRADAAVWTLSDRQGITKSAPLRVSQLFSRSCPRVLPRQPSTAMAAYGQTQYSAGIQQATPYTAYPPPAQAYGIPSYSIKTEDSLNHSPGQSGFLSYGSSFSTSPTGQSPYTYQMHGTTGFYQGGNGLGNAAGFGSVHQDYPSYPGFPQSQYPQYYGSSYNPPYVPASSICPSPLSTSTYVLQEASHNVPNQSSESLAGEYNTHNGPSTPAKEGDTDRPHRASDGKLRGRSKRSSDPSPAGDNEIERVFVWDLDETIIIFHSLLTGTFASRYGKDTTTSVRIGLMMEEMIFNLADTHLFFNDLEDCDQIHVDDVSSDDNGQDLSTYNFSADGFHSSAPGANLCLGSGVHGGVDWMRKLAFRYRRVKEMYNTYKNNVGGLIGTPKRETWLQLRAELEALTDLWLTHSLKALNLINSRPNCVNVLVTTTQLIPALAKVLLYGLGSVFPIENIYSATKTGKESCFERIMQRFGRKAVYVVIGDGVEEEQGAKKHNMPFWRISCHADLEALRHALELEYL
Chain of Homeobox protein SIX1 (Homo sapiens) + Protein phosphatase EYA2 (Homo sapiens) (Q15475 whole entry, looked up): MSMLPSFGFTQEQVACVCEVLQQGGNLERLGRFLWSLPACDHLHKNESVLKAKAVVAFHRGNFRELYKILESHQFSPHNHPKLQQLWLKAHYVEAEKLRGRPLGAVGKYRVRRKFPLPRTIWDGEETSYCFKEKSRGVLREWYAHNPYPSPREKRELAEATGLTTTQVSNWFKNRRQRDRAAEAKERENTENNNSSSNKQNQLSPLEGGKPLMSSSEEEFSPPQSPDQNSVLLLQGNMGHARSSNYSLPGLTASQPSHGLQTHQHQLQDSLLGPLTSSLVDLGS

The target in this assay is Homeobox protein SIX1 (Homo sapiens) + Protein phosphatase EYA2 (Homo sapiens) (UniProt Q15475+O00167). Nature of the assay: qHTS Assay for Inhibitors of the Six1/Eya2 Interaction. The settings on record: AlphaScreen GST-Six1/His-Eya2 binding, biochemical; active compounds read low. From the text:
Its expression is low or undetectable in normal adult breast tissue but the gene is over-expressed in 50% of primary breast tumors and 90% of metastatic lesions. […] Similar to Six1, Eya2 is also not expressed in most normal adult tissues, but is reexpressed in cancers. The Six1-Eya interaction is essential for proliferation during embryonic development, and both Six1 and Eya2 have been independently implicated in the same types of cancer. Because Six1 and Eya2 are embryonic genes with little expression in adult tissues, inhibitors of their expression/activity are likely to have limited side effects. Our goal is to identify inhibitors of the Six1/Eya interaction for potential cancer therapy. To this end, we have developed a homogenous AlphaScreen assay targeting the Six1/Eya interaction. We performed a large scale HTS of the Molecular Libraries Small Molecule Repository (MLSMR) to identify inhibitors of the Six1/Eya interaction as potential anti-cancer therapeutics. Compounds identified can also be used as chemical probes to better understand the biological functions of Six1 and Eya. NIH Chemical Genomics Center [NCGC] NIH Molecular Libraries Probe Centers Network [MLPCN] MLPCN Grant: DA033147 Assay Submitter (PI): Rui Zhao, University of Colorado Denver
The first step of the 5 uL AlphaScreen assay is to dispense assay buffer (50 mM Tris, pH 8.0, 300 mM NaCl, 0.05% BSA, 0.02% Tween 20, 1 mM TCEP) into a Greiner 1536 white solid bottom microtiter plate (789175-F). Five microliters is added to Column 1, 4 uL is added to Column 2 and 3 uL is added to Columns 3 through 48. A 5X protein solution (250 nM GST-Six1 protein + 500 nM His-tagged Eya2 protein) is mixed and 1 uL is dispensed to Columns 3-48. Using a 1536 pintool, 23 nL of compound is transferred to the assay plate. A solution of 5X AlphaScreen beads is mixed (50 ug/mL Glutathione linked donor beads + Nickel chelated acceptor beads) and 1 uL is dispensed to Columns 2-48. The assay plate is incubated for one hour, with a lid, at 37 deg C in the dark. The plate is read using a Perkin Elmer Envision using an AlphaScreen protocol.
Turning to `CC1(C)NC(=O)N(CC(=O)Nc2ccc(-c3ccccc3)cc2)C1=O`, the activity change was 5.24%.
To `Cc1ccc(S(=O)(=O)C2C(=O)NC3(C)CC2c2ccccc2O3)cc1` (stereo not given) belongs 6.28%; to `COc1cccc(/C=N/NC(=O)c2[nH]nc3c2CCc2ccccc2-3)c1O`, -65.7% (active); to `N#Cc1ccc(C(C(=O)NCc2ccccc2)n2c(=O)c(-c3ccco3)nc3ccccc32)cc1` (stereo not given), 2.42%.
To `O=S1(=O)CC(N2CCN(Cc3ccccc3F)CC2)CN1Cc1cn(Cc2cccc(C(F)(F)F)c2)nn1` (stereo not given) belongs 1.67%; to `CCCCOCCCNC(=O)C[C@@H]1C[C@@]2(C(=O)OCC)CCCC=C2N(CCC2=CCCCC2)C1=O`, -13.6%; to `COc1ccc(S(=O)(=O)Nc2ccc(F)cc2)c(C)c1C`, -0.291%.
In the case of `COC(=O)[C@]12CCCCC=C1N(CCC1=CCCCC1)C(=O)[C@H](CC(=O)N1CCSCC1)C2`, the activity change was -5.23%.
To `O=C(COc1cc(Cl)c(Cl)cc1Cl)NCCc1ccccn1` belongs -7.95%; to `O=C(Oc1cccnc1)c1cc2ccccc2oc1=O`, -76% (active); to `O=S(=O)(NCCc1ccc(F)cc1)c1cccc2cccnc12`, -7.51%.
Then `CC(=O)N1Cc2cc(C(=O)NCc3cccc(F)c3)nc(-c3cccc(C4=CCCCC4)c3)c2[C@H]1CCO`, with 0.697%; and `CCOC(=O)C1C(C)C(C(C)(C)C)N(S(=O)(=O)c2ccc(C)cc2)C1c1ccccc1` (stereo not given), with 6.65%.
To `C=CCOc1ccccc1/C=N/NC(=O)Cc1ccccc1` belongs -1.77%; to `CCN1CCN(C(c2cccnc2)c2cc(Cl)c3cccnc3c2O)CC1` (stereo not given), -90.1% (active).
In the case of `CN1C(c2ccc(F)cc2)=CS/C1=C(/C#N)c1nnc2n1-c1ccccc1SC2`, the activity change was -14.2%.
Turning to `Nc1nonc1-n1nnc(C(=O)N/N=C\c2ccncc2)c1CN1CCCCC1`, the activity change was -5.55%.
Then `NNC(=O)c1nnn(-c2nonc2N)c1CN1CCCC1`, with 4.15%; and `CCCNC(=O)c1cc(C2CCCCN2S(=O)(=O)c2cn(C)cn2)on1` (stereo not given), with 0.952%; and `Oc1cccc(/C=N/Nc2ccc(Cl)nn2)c1O`, with -85.5% (active).
Then `O=C(N[C@H]1CC[C@H](CC(=O)N2CCCCC2)O[C@@H]1CO)c1cccc(F)c1`, with -8.77%.
In the case of `CC(NC(=O)c1ccco1)C(=O)Nc1nc(-c2ccccn2)cs1` (stereo not given), the activity change is -83.1% (active).
Then `COC(=O)[C@@]1(Sc2ccc(C)cc2)CC(=O)N(c2cccc(SC)c2)[C@@H]1c1ccccc1`, with -16.4%; and `COc1ccc(N(CCC#N)S(=O)(=O)c2ccc(Cl)cc2)cc1`, with 3.78%.
Then `COC(=O)C1(C(=O)OC)C[C@H](c2ccccc2)N(Cc2ccccc2OC)[C@@H]1c1ccccc1`, with 1.28%.
In the case of `O=C1NC[C@H](CCCCN2CCN(CCc3ccccc3)C(=O)C2=O)N(CC2CCCCC2)C1=O`, the activity change was -4.53%.
Then `Cc1cc([N+](=O)[O-])c(N2CCC[C@@H]2C(=O)O)c([N+](=O)[O-])c1`, with 7.42%; and `COc1ccc(Nc2nc(-c3cccnc3)nc3ccccc23)cn1`, with -65.3% (active); and `CC1(C(=O)NCc2ccccc2)CN(S(C)(=O)=O)CC(=O)N1CC(F)(F)F` (stereo not given), with 2.8%.
`CCN(CC)CCOc1ccc2c(c1)C(=NNC(=O)c1ccccn1)c1cc(OCCN(CC)CC)ccc1-2`: the activity change is -74.3% (active).
Then `C/C(=N\NC(=O)Cc1ccc(Cl)cc1)c1ccccn1`, with -85.5% (active).
Then `CC1(C(=O)Nc2ccc3c(c2)OCCO3)CSCC(=O)N1CCOc1ccccc1` (stereo not given), with -5.39%; and `COc1ccc(N2c3ccccc3CN(Cc3ccccc3)[C@@H](C)[C@H]2Cc2ccc(-c3ccccc3)cc2)cc1`, with -12.3%; and `CCOC(=O)[C@]12CCCC=C1N(CCC1=CCCCC1)C(=O)[C@H](CC(=O)N1CCOCC1)C2`, with 8.54%.
Then `CC(C)c1ccc(Cc2nnc(NCCCO)[nH]c2=O)cc1`, with 4.24%; and `O=C(N/N=C/c1cccc(OC(=O)c2ccc([N+](=O)[O-])cc2)c1)c1cccnc1`, with -3.98%.
As to `COC(=O)c1ccc2nc(-c3cccc(Br)c3)c(Cc3ccccc3C(F)(F)F)n2c1`, the activity change is -10.3%.
To `COc1ccccc1Cc1c(-c2ccc(Cl)cc2)nc2c3ccccc3ccn12` belongs 9.04%.
To `CC(=O)N1Cc2cc(C(=O)NCc3cccc(F)c3)nc(-c3cccc(C4=CCCC4)c3)c2[C@H]1CCO` belongs -15.8%; to `COc1ccc(NC(=O)CCNC(=O)Cn2cnc3sc4c(c3c2=O)CCCC4)cc1OC`, -2.73%.
Then `Cc1cc(NC(=O)c2ccccc2C)no1`, with 9.99%; and `COc1ccc(C(C(=O)NCc2ccccc2)n2c(=O)c(-c3ccccc3)nc3ccccc32)cc1` (stereo not given), with 0.529%.
With `O=C(NCCc1ccco1)c1nn(Cc2ccccc2)c(=O)c2ccccc12`, the activity change was -4.25%.
Regarding `Nc1nnnn1/N=C/c1cccs1`, the activity change was 2.77%.
Then `CCCCCc1c(Cc2ccccc2)ncn1CCc1ccccc1OC`, with 7.11%.
As for `COc1ccc(C(C)(C)C)cc1NC(=O)CN(C)C1=NS(=O)(=O)c2ccccc21`, the activity change is 4.86%.
Then `C/C(=N\NC(=O)c1ccccc1F)c1ccccn1`, with -91.6% (active).
To `O=C(NCc1ccccc1Cl)C1CCC(CNc2c(N3CCCCC3)c(=O)c2=O)CC1` (stereo not given) belongs 5.37%; to `CCOc1ccc(NC(=S)N2CCCCCC2)cc1`, -13.8%.
To `Nc1nnnn1/N=C/c1cccc(Br)c1` belongs -1.52%.
With `COc1cc(N2C(=O)CSC2=S)cc(OC)c1OC`, the activity change is -9.23%.
To `O=C(COc1ccccc1)Nc1nonc1NC(=O)COc1ccccc1` belongs -6.13%; to `Cc1c(Cl)c([N+](=O)[O-])nn1Cc1ccc(C(=O)N/N=C\c2cc(Cl)ccc2O)o1`, -71.9% (active); to `Cc1ccc(NC(=O)c2nc[nH]c2C(=O)N[C@@H](CCCCNC(=O)OC(C)(C)C)C(=O)OC(C)(C)C)cc1`, -3.47%.
Then `CCOC(=O)N1CCN(C(=O)C[C@@H]2C[C@@]3(C(=O)OC)CC(C)(C)CC=C3N(Cc3ccco3)C2=O)CC1`, with -1.81%.
